Data published in the supplement of paper PMC11417369.
Whole data set: some 25,000 sequences, median “ln(normalized median fluorescence intensity)” near 7.1, cut for the highest 2% near 10. The sample as a whole holds a higher share of the highest values than the screen did.

test system: PfSIP2 AP2 domain 1 (GST-tagged); test: gcPBM binding intensity (ln(normalized median fluorescence intensity)); higher = stronger DNA binding
In short: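 An Agilent 4 × 180k array carrying primer-extended double-stranded 36-bp intergenic genomic probes and negative controls received GST-tagged P. falciparum DNA-binding domains expressed in E. coli, about 25 μg on average, for 1 h. The binding buffer contained 1× PBS, 1% milk, 0.2 mg/ml BSA, 0.5% salmon testes DNA and 0.03% Triton X-100. Binding intensity is the top Masliner-normalised natural-log median intensity across replicate spots of either probe orientation, read after Alexa488 anti-GST antibody staining and a 488 nm scan.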

Sequence | gcPBM binding intensity (ln)
TATTTTTATTATATGGTGCATATATACATACATATA | 10.4
ATGAATAAATTAAAAATGCACACTTTGATGGGTACA [CACACA_site2157] | 7.46
AAAAGTCTCTTTTTAGTGCACATTTTATTTAAATAT | 10.2
GGTAGAAAATCAGTTAAACACACACCGAAAAAAAAA [CACACA_site8934] | 7.24
TTTTCATTTGTGACAGTGCAAAATGTTATATTAAAA [GTGCAC_site9647] | 8.57
TTTTAAGATATAAATTAATACTTATATATATAGATA [CACACA_negctrl_site22] | 6.75
TAAATATAGGGTAATAGTACATAATTATATTCTTTT [XGTACX_site3883] | 6.76
CTCATTTTGTTAATGGTGCAAAAAAAAAAAAAAAAA | 11
ATATATAATTAATTTTGTACACATAAAAAAAAAAAT [XGTACX_site6647] | 7.25
ATGTAGATAAAACGTGTGCACATGTTTTTTGTTATT | 8.7
AAAAAAAAAAAAAAAGGTACAGTAAAAAATTCCTCT [XGTACX_site5947] | 7.41
GAAATAATTTCATATACACACATATACATACATACA [CACACA_site1358] | 7.5
CTATAAATATTTTATTGTACACACTTTTTATGAATG [XGTACX_site6711] | 7.22
TTTTTTAAAAGAAAATAAAAAATAAGCATAATATGA [CACACA_negctrl_site1574] | 7.06
ATATATGACTAATAAAGTACATACTTCATATAATTA [XGTACX_site6699] | 7.06
GAAAAATTTTTATATGTGCACATGTTATATATAATT [GTGCAC_site9742] | 8.64
TAAATAGGAAAACCTATACACACTTTAAAAAAAATA [CACACA_site1621] | 6.75
TCTTTCAATATTAATGCATGTTAATAATAAATTTTA [TGCATGCA_site448] | 6.89
GAAAGAAGCATAAATGTACACACATATTTATATATT [CACACA_site8368] | 7.04
TATATATTAATCAAAGTGCAATAATAAAATAAAAGT [GTGCAC_site9490] | 8.38
TATATAACCGAGTGCACACACAAAAAAAAAGTGAAC [CACACA_site6806] | 11.1
ATGGCATAAATATATGCACACACAAAAAAAAAAAAA [CACACA_site7902] | 7.06
ATATATATATATGCATGTACATATATTTGTTATATC [XGTACX_site3197] | 9.3
TTTATATATTATTAATGTACAAAATTTTTATTGCAT [XGTACX_site3329] | 6.96
TTTATTTGTGCATATACACACTTAAATATGTTTATT [CACACA_site7772] | 7.65
